Our source for the cytotoxicity call values is the antibiotic and cytotoxicity screens of Wong et al. (2023).

Hit rate of the full screen: of about 39,000 compounds, about 1,500 (3.8%) were called active. Only a selection was taken, and actives are over-represented in it overall.

The experiment concerns HSkMC (human skeletal muscle cells). Kind of experiment: cytotoxicity call (relative viability < 0.9). Particulars: 10 µM.
For the compound `O=C1N(Cc2ccccc2)Cc2ccccc2[C@H]2OC(c3ccc(OCCCO)cc3)=N[C@@]12CCS(=O)(=O)c1ccccc1`, the cytotoxicity call is “inactive”.
In the case of `C[C@@H]1CN([C@@H](C)CO)C(=O)c2cc(NS(=O)(=O)c3cccs3)ccc2O[C@@H](C)CCCCO[C@@H]1CN(C)Cc1ccccc1` it was “inactive”; in that of `Cc1noc(C)c1S(=O)(=O)N(C)C[C@@H]1Oc2c(NC(=O)c3cnccn3)cccc2C(=O)N([C@H](C)CO)C[C@@H]1C`, “inactive”; in that of `C[C@@H]1CCCCO[C@@H](CN(C)S(=O)(=O)c2ccc(F)cc2)[C@H](C)CN([C@H](C)CO)C(=O)c2cc(NC(=O)Nc3ccc4c(c3)OCO4)ccc2O1`, “inactive”.
With `Nc1nc(F)nc2c1ncn2[C@@H]1O[C@H](COP(=O)(O)O)[C@@H](O)[C@@H]1O`, the cytotoxicity call was “inactive”.
In the case of `Cc1cc(-c2ccc(N=Nc3ccc4c(S(=O)(=O)[O-])cc(S(=O)(=O)[O-])c(N)c4c3O)c(C)c2)ccc1N=Nc1ccc2c(S(=O)(=O)[O-])cc(S(=O)(=O)[O-])c(N)c2c1O.[Na+].[Na+].[Na+].[Na+]` it was “active”; in that of `O=C(N[C@@H]1CC[C@@H](CC(=O)N2CCOCC2)O[C@H]1CO)c1ccccn1`, “inactive”.
For `CC[C@H]1CN(C)N1C(=O)[C@@H]1CCCO1`, the cytotoxicity call was “inactive”.
In the case of `CC/N=c1\sc(C(=O)OC)cc(=O)n1CC` it was “inactive”.
Next, `CCC(=O)Nc1ccc(Cl)cc1`: “inactive”.
Next, `CC1(C)CCC(c2ccc(Cl)cc2)=C(CN2CCN(c3ccc(C(=O)NS(=O)(=O)c4ccc(N[C@@H](CCN5CCOCC5)CSc5ccccc5)c(S(=O)(=O)C(F)(F)F)c4)cc3)CC2)C1`: “active”; `C[C@H]1CN([C@@H](C)CO)C(=O)c2cc(NC(=O)Nc3ccc(F)cc3)ccc2O[C@H]1CN(C)Cc1ccc(C(F)(F)F)cc1`: “inactive”; `Cn1c(=O)[nH]c(=O)c2c1nc(N1CCN(CCO)CC1)n2CC(=O)c1ccccc1`: “inactive”.
Take `COc1ccc(S(=O)(=O)N(C)C[C@H]2OCCCC[C@H](C)Oc3ccc(NC(=O)C4CCCCC4)cc3C(=O)N([C@H](C)CO)C[C@H]2C)cc1`: the cytotoxicity call was “inactive”.
In the case of `Cc1ccc(S(=O)(=O)Nc2ccc3c(c2)C(=O)N([C@H](C)CO)C[C@H](C)[C@H](CN(C)Cc2ccc(Oc4ccccc4)cc2)O3)cc1`, the cytotoxicity call was “inactive”.
On to `C[C@H]1CN([C@@H](C)CO)C(=O)Cc2cc(NC(=O)Cc3cn(C)c4ccccc34)ccc2O[C@H]1CN(C)Cc1ccc(Cl)c(Cl)c1`, for which the cytotoxicity call is “active”.
With `COc1ccc(NC(=O)CSC2=NC(C)=C(C(=O)Nc3nc4ccccc4s3)[C@H](c3ccco3)C2C#N)cc1` (stereo not given in full), the cytotoxicity call was “inactive”.
Next, `C[C@H](CO)N1C[C@H](C)[C@@H](CN(C)C(=O)Nc2ccc3c(c2)OCO3)Oc2c(NC(=O)C3CC3)cccc2C1=O`: “inactive”; `CC1(C)OC(=O)C2(C(=O)O1)[C@@H](c1ccc(-c3ccc(-c4ccc(O)cc4)cc3)cc1)CC(=O)C[C@H]2c1ccccc1`: “inactive”; `COCC(=O)N(C)C[C@@H]1Oc2cc(C#CC(C)(C)O)ccc2S(=O)(=O)N([C@H](C)CO)C[C@H]1C`: “inactive”.
Next, `C[C@@H]1CCCCO[C@H](CN(C)S(=O)(=O)c2ccc(F)cc2)[C@@H](C)CN([C@@H](C)CO)C(=O)c2cc(NC(=O)Nc3ccc(F)cc3)ccc2O1`: “inactive”; `COc1ccc(S(=O)(=O)Nc2ccc3c(c2)C(=O)N([C@@H](C)CO)C[C@H](C)[C@@H](CN(C)C(=O)c2ccccc2)OCCCC[C@H](C)O3)cc1`: “inactive”.
In the case of `C[C@@H]1CN([C@@H](C)CO)C(=O)c2c(c3ccccc3n2C)-c2ccccc2CO[C@H]1CN(C)Cc1cccc(C(F)(F)F)c1` it was “inactive”.
For the compound `COc1ccc(NC(=O)Nc2ccc3c(c2)C(=O)N([C@H](C)CO)C[C@H](C)[C@@H](CN(C)Cc2ccc(Cl)c(Cl)c2)OCCCC[C@H](C)O3)cc1`, the cytotoxicity call is “inactive”.
Next, `COc1ccc(NC(=O)Nc2ccc3c(c2)C(=O)N([C@@H](C)CO)C[C@H](C)[C@@H](CN(C)C(=O)Nc2ccc(C(F)(F)F)cc2)OCCCC[C@H](C)O3)cc1`: “inactive”.
In the case of `CN(C)CC#Cc1ccc([C@@H]2[C@H](CO)N3CCCCN(C(=O)CN(C)C)C[C@@H]23)cc1` it was “inactive”; in that of `C[C@H]1CN([C@@H](C)CO)C(=O)Cc2cc(NC(=O)Nc3ccc4c(c3)OCO4)ccc2O[C@@H]1CN(C)C(=O)Nc1cccc2ccccc12`, “inactive”; in that of `CC(=O)N1[C@@H](CO)[C@H](c2ccccc2)[C@@H]1CNC(=O)CN1CCOCC1`, “inactive”.
Next, `O=C(O)Cc1nnc(-c2ccncc2)[nH]1`: “inactive”; `COc1ccc(S(=O)(=O)Nc2ccc3c(c2)C(=O)N([C@H](C)CO)C[C@H](C)[C@H](CN(C)Cc2ccc(C(F)(F)F)cc2)OCCCC[C@@H](C)O3)cc1`: “inactive”.
With `CNC[C@@H]1Oc2ccc(NC(=O)Cn3cnnn3)cc2CC(=O)N([C@H](C)CO)C[C@H]1C`, the cytotoxicity call is “inactive”.
In the case of `C[C@@H]1CN([C@H](C)CO)C(=O)Cc2cc(NC(=O)Nc3ccc(C(F)(F)F)cc3)ccc2O[C@@H]1CN(C)Cc1ccc(Cl)c(Cl)c1` it was “active”.
On to `C[C@@H]1CN([C@@H](C)CO)C(=O)c2cccc(NC(=O)Nc3cccc4ccccc34)c2O[C@H]1CN(C)C(=O)NC1CCCCC1`, for which the cytotoxicity call was “inactive”.
Next, `CO[C@H]1CN(C)C(=O)c2cc(NC(=O)Nc3ccc(Cl)cc3)ccc2OC[C@@H](C)N(C(=O)Nc2c(C)noc2C)C[C@H]1C`: “inactive”.
In the case of `C[C@H]1CN([C@@H](C)CO)C(=O)c2cccc(NC(=O)c3ccc(-c4nccs4)cc3)c2O[C@H]1CN(C)C(=O)Nc1ccc(C(F)(F)F)cc1` it was “inactive”.
Next, `COc1cccc(S(=O)(=O)Nc2ccc3c(c2)[C@@H]2C[C@H](CC(=O)NCc4ccccc4F)O[C@H](CO)[C@@H]2O3)c1`: “inactive”; `Cc1ccc(S(=O)(=O)Nc2ccc3c(c2)C(=O)N([C@H](C)CO)C[C@@H](C)[C@H](CN(C)Cc2ccc(Oc4ccccc4)cc2)O3)cc1`: “active”; `C[C@@H]1CCCCO[C@H](CN(C)Cc2ccc(Cl)c(Cl)c2)[C@@H](C)CN([C@H](C)CO)C(=O)c2cc(NS(=O)(=O)c3ccccc3)ccc2O1`: “inactive”.
`C[C@H]1CN([C@@H](C)CO)C(=O)CCCn2nncc2CO[C@H]1CN(C)C(=O)CCCN(C)C`: the cytotoxicity call was “inactive”.
For `C[C@@H]1CCCCO[C@@H](CN(C)Cc2ccc(Cl)c(Cl)c2)[C@H](C)CN([C@H](C)CO)C(=O)c2cc(NS(=O)(=O)c3ccc(Cl)cc3)ccc2O1`, the cytotoxicity call was “active”.
Turning to `C[C@@H]1CN([C@@H](C)CO)C(=O)Cc2cc(NC(=O)Cc3cn(C)c4ccccc34)ccc2O[C@@H]1CN(C)Cc1ccc(-c2ccccc2)cc1`, the cytotoxicity call was “inactive”.
Next, `C[C@@H]1CCCCO[C@H](CN(C)Cc2ccc(C(=O)O)cc2)[C@H](C)CN([C@H](C)CO)C(=O)c2cc(NC(=O)c3ccccc3)ccc2O1`: “inactive”.
Next, `NC1CCN(C(=O)c2c[nH]c3ccccc23)CC1`: “inactive”; `Cc1noc(C)c1NC(=O)Nc1ccc2c(c1)CC(=O)N([C@@H](C)CO)C[C@@H](C)[C@@H](CN(C)Cc1ccc(Oc3ccccc3)cc1)O2`: “inactive”; `CCCCCCO[C@@H](C)c1cccc(-c2csc(NC(=O)c3cc(Cl)c(/C=C(\C)C(=O)O)c(Cl)c3)n2)c1OC`: “active”.
In the case of `C[C@H](CO)N1C[C@H](C)[C@@H](CN(C)S(=O)(=O)c2cn(C)cn2)Oc2cc(C3=CCCC3)ccc2S1(=O)=O` it was “inactive”; in that of `Cc1ccc(S(=O)(=O)Nc2ccc3c(c2)C(=O)N([C@H](C)CO)C[C@H](C)[C@@H](CN(C)C(=O)Nc2c(C)noc2C)OCCCC[C@H](C)O3)cc1`, “inactive”.
Consider `C[C@@H]1CN([C@H](C)CO)C(=O)c2cccc(NS(=O)(=O)c3ccc(F)cc3)c2O[C@@H]1CN(C)S(=O)(=O)c1ccc(F)cc1`, for which the cytotoxicity call is “inactive”.
`COc1ccc(NC(=O)Nc2ccc3c(c2)C(=O)N([C@H](C)CO)C[C@H](C)[C@H](CN(C)Cc2ccc(C(=O)O)cc2)OCCCC[C@H](C)O3)cc1`: the cytotoxicity call is “inactive”.
Next, `CC(C)(C)c1cccc(N)c1`: “inactive”; `C[C@@H]1CCCCO[C@H](CN(C)C(=O)c2ccncc2)[C@H](C)CN([C@H](C)CO)C(=O)c2cc(NC(=O)C3CCCCC3)ccc2O1`: “inactive”.
In the case of `CNC[C@@H]1Oc2ccc(NS(=O)(=O)c3cn(C)cn3)cc2C(=O)N([C@H](C)CO)C[C@H]1C` it was “inactive”.
Next, `CC(=O)N1Cc2cc(C(=O)NCc3cc(F)cc(F)c3)nc(-c3cccc(C4=CCCC4)c3)c2[C@H]1CCO`: “inactive”; `C[C@H]1NC(=O)[C@H](Cc2ccccc2)NC(=O)[C@@]23C(=O)N[C@@H](Cc4ccccc4)[C@@H]2[C@H](C)[C@@]2(C)O[C@H]2[C@H]3/C=C/C/C=C\CNC1=O`: “inactive”.
`C[C@H]1CN([C@@H](C)CO)C(=O)c2cc(NC(=O)Cc3cn(C)c4ccccc34)ccc2O[C@H]1CN(C)Cc1ccc(C(=O)Nc2ccccc2N)cc1`: the cytotoxicity call is “inactive”.
Next, `COc1ccc(S(=O)(=O)Nc2ccc3c(c2)CC(=O)N([C@H](C)CO)C[C@@H](C)[C@@H](CN(C)Cc2ccc(-c4ccccc4)cc2)O3)cc1`: “active”.
In the case of `Cc1noc(C)c1S(=O)(=O)N(C)C[C@H]1Oc2ccc(NC(=O)C3CCCCC3)cc2CC(=O)N([C@H](C)CO)C[C@@H]1C` it was “inactive”; in that of `CC(=O)N(C)C[C@@H]1Oc2ncc(C#CC(C)(C)O)cc2C(=O)N([C@@H](C)CO)C[C@@H]1C`, “active”; in that of `C[C@@H]1CCCCO[C@H](CN(C)C(=O)CCC(F)(F)F)[C@H](C)CN([C@H](C)CO)C(=O)c2cc(NC(=O)CCC(F)(F)F)ccc2O1`, “inactive”.
For the compound `OC[C@@H]1CC[C@@H]2O[C@H](CCc3ccc(C#Cc4ccccc4)cc3)[C@H](n3cc(-c4ccccc4)nn3)C[C@@H]2O1`, the cytotoxicity call is “active”.
